Several values for one entry are separate records, joined by “and”; a condition that tells them apart may be missing. Equal entries are not always repeated. Some compounds were tested as several samples or in several runs, with calls that do not always agree. Activity calls are given as the source filed them. Unless noted, calls come from the whole dose curve; as a rule, active = well fitted curve in the direction sought with a large enough effect in the repeat runs; inconclusive = weak or mixed curves; inactive = no such curve, though single readings can be large; an effect the other way counts as inactive or inconclusive.

A short description of assay [1]: qHTS assay to identify small molecule antagonists of the thyroid receptor (TR) signaling pathway (AID 743065). Note: nearly all actives have a fitted effect of over 55% in size. Note: potency is the fitted concentration of half-maximal effect. The method in brief:
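Antagonism measured as loss of luciferase signal in GH3 cells stably carrying a TRE-luciferase reporter, co-treated with compound and T3 (1 nM final) for 23.5 h at 37 C. Viability was read in the same well by CellTiter-Fluor.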
A general note: qHTS replaces the single test concentration by a dilution series.

The subject of assay [2] is thyroid hormone receptor (rat, GH3 cells). In words: qHTS assay to identify small molecule agonists of the thyroid receptor (TR) signaling pathway (AID 743066; calls by dose curve).
For assay [3], the target named is Estrogen receptor (Homo sapiens) (UniProt P03372). In words: qHTS assay to identify small molecule antagonists of the estrogen receptor alpha (ER-alpha) signaling pathway (AID 743069; active = well fitted curve in the direction sought with a large enough effect in the signal ratio in the repeat runs, not every such curve was filed as active; inconclusive = weak or mixed curves, or effect the other way; inactive = no such curve, though single readings can be large or run the other way; the % refers to the signal ratio; note: potency is the fitted concentration of half-maximal effect). Put shortly: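 Antagonist mode: compounds in DMSO were co-added with 17beta-estradiol to ER-alpha-bla HEK293 cells (2% charcoal-stripped serum) and left 18 h at 37C. Reporter inhibition was measured as FRET fluorescence after 2 h LiveBLAzer substrate at room temperature.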

Assay [4] in a line: qHTS assay to identify small molecule antagonists of the estrogen receptor alpha (ER-alpha) signaling pathway - cell viability counter screen (AID 743074; calls by dose curve;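 note: HEK293 cells carrying ER-alpha-UAS-bla reporter stimulated with 17beta-estradiol; nearly all actives have a fitted effect of over 45% in size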).
The target in assay [5] is Estrogen receptor (Homo sapiens) (UniProt P03372). In words: qHTS assay to identify small molecule agonists of the estrogen receptor alpha (ER-alpha) signaling pathway (AID 743075; calls by dose curve;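 note: HEK293 GripTite cells with ER-alpha and UAS-driven beta-lactamase reporter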; note: potency is the fitted concentration of half-maximal effect).
The target is the same in assay [6]. In words: qHTS assay to identify small molecule agonists of the estrogen receptor alpha (ER-alpha) signaling pathway using the BG1 cell line (AID 743079). Note: nearly all actives have a fitted effect of over 20% in size. Note: potency is the fitted concentration of half-maximal effect. Particulars: BG1Luc4E2 cells, ERE-luciferase agonist, 22 h; activation: at 70.3 µM (top of the series).
Assay [7] is described as follows: qHTS assay to identify small molecule antagonists of the estrogen receptor alpha (ER-alpha) signaling pathway using the BG1 cell line - cell viability counter screen (AID 743081).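 Note: compound given together with 17beta-estradiol as the ER stimulus; nearly all actives have a fitted effect of over 45% in size.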
The target in a further assay is Aromatase (Homo sapiens) (UniProt P11511). The assay is described as follows: qHTS assay to identify aromatase inhibitors (AID 743083). Note: nearly all actives have a fitted effect of over 55% in size. Note: potency is the fitted concentration of half-maximal effect.
Assay [8] is described as follows: qHTS assay to identify aromatase inhibitors - cell viability counter screen (AID 743084).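 Note: cells stimulated with testosterone during compound exposure; nearly all actives have a fitted effect of over 55% in size.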 Note: potency is the fitted concentration of half-maximal effect.
Assay [9] in a line: qHTS assay to identify small molecule antagonists of the estrogen receptor alpha (ER-alpha) signaling pathway using the BG1 cell line (AID 743080; calls by dose curve;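 note: BG1 cells stimulated with 17beta-estradiol alongside compound; nearly all actives have a fitted effect of over 25% in size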; note: potency is the fitted concentration of half-maximal effect). The method in brief:
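Quantitative HTS on the Tox21 10K library: BG1 cells with endogenous ER-alpha and ERE-luciferase reporter, 17beta-estradiol stimulation, 21.5 h compound exposure, luminescence endpoint with parallel fluorescence cytotoxicity counter-read.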

Chain of Estrogen receptor (Homo sapiens) (P03372 whole entry, looked up): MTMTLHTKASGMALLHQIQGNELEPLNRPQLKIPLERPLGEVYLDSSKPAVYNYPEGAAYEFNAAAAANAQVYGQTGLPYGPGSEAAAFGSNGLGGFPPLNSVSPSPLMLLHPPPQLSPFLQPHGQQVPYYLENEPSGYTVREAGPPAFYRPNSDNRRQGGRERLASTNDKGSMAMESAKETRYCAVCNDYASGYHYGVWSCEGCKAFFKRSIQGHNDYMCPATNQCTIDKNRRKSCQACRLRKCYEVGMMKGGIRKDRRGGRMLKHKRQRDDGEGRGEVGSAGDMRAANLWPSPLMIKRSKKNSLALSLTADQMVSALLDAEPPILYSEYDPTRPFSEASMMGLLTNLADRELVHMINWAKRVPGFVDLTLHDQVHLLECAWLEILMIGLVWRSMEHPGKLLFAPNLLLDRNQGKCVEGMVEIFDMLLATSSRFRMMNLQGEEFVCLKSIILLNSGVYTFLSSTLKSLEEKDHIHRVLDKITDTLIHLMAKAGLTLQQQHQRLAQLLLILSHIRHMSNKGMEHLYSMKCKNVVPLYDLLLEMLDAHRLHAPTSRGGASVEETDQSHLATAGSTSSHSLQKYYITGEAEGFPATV
Chain of Aromatase (Homo sapiens) (P11511 whole entry, looked up): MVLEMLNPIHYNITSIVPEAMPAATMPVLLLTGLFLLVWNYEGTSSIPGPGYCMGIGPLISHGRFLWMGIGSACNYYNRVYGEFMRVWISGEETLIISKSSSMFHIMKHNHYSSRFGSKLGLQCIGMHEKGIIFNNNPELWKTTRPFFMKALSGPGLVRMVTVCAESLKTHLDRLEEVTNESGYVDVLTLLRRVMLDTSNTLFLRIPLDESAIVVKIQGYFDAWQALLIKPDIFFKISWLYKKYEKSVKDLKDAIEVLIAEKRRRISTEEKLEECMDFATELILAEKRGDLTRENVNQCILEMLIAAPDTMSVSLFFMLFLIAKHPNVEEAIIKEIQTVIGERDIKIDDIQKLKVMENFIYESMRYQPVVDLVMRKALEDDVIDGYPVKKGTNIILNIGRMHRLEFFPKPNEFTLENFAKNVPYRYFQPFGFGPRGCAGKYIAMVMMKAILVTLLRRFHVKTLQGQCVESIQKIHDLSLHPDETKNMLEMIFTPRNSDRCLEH

For the compound `Cc1cc2c(OCC(CNC(C)(C)C)OC(=O)c3ccccc3)cccc2[nH]1` (configuration not stated), in assay [1], the Potency was 26.6 µM (active). Also, the compound was classed as inactive in [2]. Further, the Potency entry (in assay [3]; in assay [4]; in [5]; in assay [6]; in assay [7]; with Aromatase (Homo sapiens)) was “inactive” throughout. Besides, the Potency result in [8] is “inactive”.

Turning to `CCN(CC)CCNC(=O)COc1ccc(OC)cc1`, the Potency result (in [1]; in assay [3]; in assay [4]; in assay [5]; in [7]; with Aromatase (Homo sapiens)) was “inactive” in each case. The Potency result in assay [8] was “inactive”. Further, in assay [2], the result was inactive. The Potency in assay [6] is 23.7 µM (active).

On to `O=C(OCC(O)CO)c1ccccc1Nc1ccnc2cc(Cl)ccc12` (configuration not stated), for which the Potency result in assay [1], in [4], in assay [5], in [6], in assay [9] and in assay [7] was “inactive” throughout. For the same compound, the Potency result (with Aromatase (Homo sapiens); in [8]) was “inactive” each time. Also, the outcome in assay [2] was inactive.

For `C=C(C)C(=O)OCCOCCOC(=O)C(=C)C`, the Potency result in assay [1], in [4], in assay [5], in assay [6], in [9] and in assay [7] was “inactive” each time. For the same compound, the Potency entry (in the assay with Aromatase (Homo sapiens); in [8]) was “inactive” throughout. Besides, in assay [2], the result was inactive.

On to `N#[N+]c1ccc2c(S(=O)(=O)[O-])cccc2c1O`, for which the Potency entry (in assay [1]; in assay [4]; in assay [5]; in assay [9]; in assay [7]; with Aromatase (Homo sapiens)) was “inactive” in each case. Besides, the call in [2] was inactive.

Turning to `Oc1cccc(O)c1O`, the Potency entry (in assay [1]; in [4]; in assay [9]; in assay [7]; with Aromatase (Homo sapiens); in assay [8]) was “inactive” in each case. In addition, the result in [2] was inactive. Moreover, the Potency in assay [5] is 21.3 µM [inconclusive] (active) and 54.5 µM [inconclusive] (active); in assay [6], 5.96 µM (active).

With `Cc1cccc(N(C)C(=S)Oc2ccc3c(c2)CCC3)c1`, the Potency entry (in assay [1]; in assay [4]; in assay [5]; in assay [6]; with Aromatase (Homo sapiens); in [8]) was “inactive” in each case. The result in [2] was inactive.

In the case of `O=C(/C=C/c1ccccc1)OCCc1ccccc1`, the Potency result (in assay [1]; in assay [4]; in assay [5]; in assay [7]; with Aromatase (Homo sapiens); in assay [8]) was “inactive” throughout. Also, the compound was classed as inactive in assay [2]. In assay [6], the Potency is 4.86 µM (active).

As for `CC=C(Cl)Cl`, the Potency entry in assay [1], in [3], in [4], in [6], in assay [9] and in [7] was “inactive” in each case. For the same compound, the Potency entry (with Aromatase (Homo sapiens); in assay [8]) was “inactive” in each case. Besides, the result in assay [2] was inactive.

`CCCCCC[C@@H](O)C/C=C\CCCCCCCC(=O)OCC(O)CO` (some centres not stated): the Potency entry (in assay [1]; in [4]; in [5]; in [6]; in [7]; with Aromatase (Homo sapiens)) was “inactive” throughout. Besides, the Potency entry in assay [8] is “inactive”. The result in [2] was inactive.

Take `O=C=Nc1cccc(C(F)(F)F)c1`: the Potency in [1] is 54.1 µM (active). The compound was classed as inactive in [2]. Besides, the Potency entry in [4], in assay [5], in assay [6], in assay [7] and in [8] was “inactive” each time.

Take `CC(C)(O)c1ccc(CNC(=O)c2cccnc2Oc2ccc3nonc3c2)cc1`: the Potency entry (in assay [1]; in assay [4]; in assay [5]; in assay [7]; with Aromatase (Homo sapiens); in [8]) was “inactive” in each case. In assay [2], the call was inactive.

Regarding `c1ccc(C[n+]2cccc3ccccc32)cc1`, the Potency entry (in [1]; in assay [4]; in assay [5]; with Aromatase (Homo sapiens); in assay [8]) was “inactive” throughout. In addition, in assay [2], the call was inactive. Besides, in assay [3], the Potency was 49 µM [inconclusive] (active).

As to `C/C=C/C=C/C=O`, the Potency entry (in assay [1]; in [3]; in assay [5]; in [6]; in assay [7]; with Aromatase (Homo sapiens)) was “inactive” in each case. Besides, in assay [8], the Potency result is “inactive”. Moreover, in assay [2], the outcome was inactive.

Consider `O=C1c2ccccc2C(=O)C1c1nc2ccccc2c(Br)c1O`, for which the Potency result (in [1]; in assay [4]; in assay [5]; in [6]; in [7]; with Aromatase (Homo sapiens)) was “inactive” throughout. In addition, the result in assay [2] was inactive.

For `CN1CC(=O)N2[C@H](c3ccc4c(c3)OCO4)c3[nH]c4ccccc4c3C[C@@H]2C1=O`, the Potency entry (in assay [1]; in [3]; in assay [5]; in [6]; in [7]; in the assay with Aromatase (Homo sapiens)) was “inactive” throughout. In assay [2], the compound was called inactive.

For `C[C@H]1c2cccc(O)c2C(O)=C2C(=O)[C@]3(O)C(O)=C(C(N)=O)C(=O)[C@@H](N(C)C)[C@@H]3[C@@H](O)[C@@H]21`, the Potency entry in assay [1], in assay [4], in assay [5], in assay [6], in assay [9] and in [7] was “inactive” throughout. Further, the Potency entry (in the assay with Aromatase (Homo sapiens); in assay [8]) was “inactive” in each case. Also, the call in assay [2] was inactive.

In the case of `CCOC(=O)C1=C(C)NC(C)=C(C(=O)OC)C1c1cccc(Cl)c1Cl` (configuration not stated), the Potency in assay [1] was 18.8 µM (active); in assay [5], 10.7 µM [activator] (active). In addition, the outcome in assay [2] was inactive. Further, the Potency result (in [4]; in assay [6]; in [9]; in [7]; in the assay with Aromatase (Homo sapiens); in assay [8]) was “inactive” in each case.

Take `CCCCCCC(C)(C)C(=O)O`: the Potency result in assay [1], in assay [3], in assay [5], in assay [6], in assay [9] and in assay [7] was “inactive” in each case. Further, the Potency result (with Aromatase (Homo sapiens); in assay [8]) was “inactive” each time. Further, the result in [2] was inactive.

For `CCOC(=O)c1ccc(OCCN2C[C@H](O)[C@@H](O)[C@H](O)[C@H]2CO)cc1`, the Potency result (in assay [1]; in assay [3]; in [5]; in assay [6]; in assay [7]; in the assay with Aromatase (Homo sapiens)) was “inactive” each time. In addition, the Potency result in assay [8] is “inactive”. Also, the compound was classed as inactive in assay [2].

Take `O=C1NCCN1CCO`: the Potency result (in [1]; in [4]; in assay [7]; with Aromatase (Homo sapiens)) was “inactive” each time. Besides, the compound was called inactive in assay [2].

As to `CCCCN1CCCC1C(=O)Nc1c(C)cc(C)cc1C` (configuration not stated), the Potency result (in [1]; in assay [4]; in [5]; in [6]; in assay [7]; in the assay with Aromatase (Homo sapiens)) was “inactive” in each case. Further, the Potency result in assay [8] was “inactive”. The outcome in assay [2] was inactive.

With `NC1[C@H]2CN(c3nc4c(cc3F)c(=O)c(C(=O)O)cn4-c3ccc(F)cc3F)C[C@@H]12` (some centres not stated), the results for the Potency (in assay [1]; in assay [9]; with Aromatase (Homo sapiens)) were 9.44 µM (active), 13.3 µM (active) and 0.473 µM (active), respectively. The outcome in assay [2] was inactive. Moreover, the Potency entry in assay [4], in assay [7] and in assay [8] was “inactive” each time.

For `CC(C)c1nc(CN(C)C(=O)N[C@H](C(=O)N[C@@H](Cc2ccccc2)C[C@H](O)[C@H](Cc2ccccc2)NC(=O)OCc2cncs2)C(C)C)cs1`, the Potency in assay [1] was 10.6 µM (active); in assay [8], “inactive and 23.7 µM (active)”. Moreover, the compound was called inactive in assay [2]. Moreover, the Potency result (in [4]; in assay [5]; in [6]; in the assay with Aromatase (Homo sapiens)) was “inactive” throughout.

As for `CCCCCCCCCI`, the Potency entry (in assay [1]; in [3]; in assay [4]; in [9]; in assay [7]; with Aromatase (Homo sapiens)) was “inactive” throughout. The Potency result in [8] is “inactive”. The call in assay [2] was inactive.

For the compound `CCOC(=O)c1ccccc1C(=C1C=C(Br)C(=O)C(Br)=C1)c1cc(Br)c(O)c(Br)c1`, the Potency is 18.2 µM (active) in assay [1] and 5.8 µM [inconclusive] (active) in [3]. Moreover, in [2], the outcome was inactive. The Potency entry (in assay [6]; in assay [7]; with Aromatase (Homo sapiens); in assay [8]) was “inactive” each time.

Consider `CC1(C)[C@H](C(=O)O)N2C(=O)C[C@H]2S1(=O)=O`, for which the Potency result in assay [1], in assay [4], in assay [5], in [6], in [9] and in assay [7] was “inactive” in each case. Further, the Potency entry (with Aromatase (Homo sapiens); in assay [8]) was “inactive” throughout. For the same compound, the compound was called inactive in [2].

With `O=C(Cn1ccnc1[N+](=O)[O-])NCCO`, the Potency entry in assay [1], in [3], in assay [5], in assay [6], in assay [9] and in assay [7] was “inactive” throughout. In addition, the Potency entry (with Aromatase (Homo sapiens); in assay [8]) was “inactive” throughout. In addition, the call in assay [2] was inactive.

Source of the values: PubChem BioAssay (Tox21).
